Screening results (PubChem BioAssay)
FEN1 inhibitor: blocks human flap endonuclease 1 | Recombinant FEN1 flap cleavage, fluorescence, 15 min | 390,000 compounds, 0.35% hits | Potency, µM (titrated, usually from 114 µM), inactives show at the top dose activity change, negative = inhibition, most hits filed as inhibitors | AID 588795; note: potency is the fitted concentration of half-maximal effect; % is set by controls: 0 for no effect and ±100 for the full control effect; nearly all actives have a fitted effect of over 65% in size
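FEN1 at 10 nM preincubated with compounds 15 min at room temperature, then flap DNA substrate added at 50 nM final. Signal read at 0 and 15 min; concentration-response fitted with four-parameter Hill equation.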
VDR inhibitor: blocks the human vitamin D receptor. Potency, µM, for the others: max response, negative = inhibition, actives largely listed as inhibitors. 400,000 compounds, 0.93% hits. VDR-SRC2-3 peptide fluorescence polarization, 2 h. P11473; note: potency is the fitted concentration of half-maximal effect; % is set by controls: 0 for no effect and ±100 for the full control effect
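Signal is fluorescence polarization, reporting how far test compounds block the interaction of VDR with the SRC2-3 coregulator peptide after a 2 h room-temperature incubation.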
PLK1 PBD block: blocks phosphopeptide binding to human PLK1 polo-box domain; Potency, µM, for the others: max response, negative = inhibition, usual class: inhibitors; 360,000 compounds, 2.8% hits; Plk1 PBD binding of FITC phosphopeptide, fluorescence polarization; AID 720504; note: potency is the fitted concentration of half-maximal effect; series mostly up to about 57 µM; % is set by controls: 0 for no effect and ±100 for the full control effect; nearly all actives have a fitted effect of over 65% in size
TCR activator: activators of T cell receptors. 330,000 tested, under 10 active. primary human leukocytes, anti-CD3, IL-2 HTRF, 48 h. Potency, µM (highest dose often 9.22 µM), without a hit: at the top dose activation of IL-2 secretion, usual class: activators. AID 504894; note: % of control where 0% means no effect
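Primary human leukocytes were stimulated with a-CD3 beads plus compounds for 48 hr without co-stimulation; secreted IL-2 was quantified by HTRF using a-IL-2-K (europium cryptate) and a-IL-2-d2, excited at 320nm with acceptor emission read at 665nm.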
WRN helicase inh: blocks human WRN helicase; WRN helicase unwinding, fluorescent forked duplex, kinetic; Potency, µM (doses to about 114 µM), for the others: at the top dose activity change, negative = inhibition, usual class: inhibitors; 360,000 compounds, 0.46% hits; Q14191; note: potency is the fitted concentration of half-maximal effect; % is set by controls: 0 for no effect and ±100 for the full control effect; nearly all actives have a fitted effect of over 55% in size
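WRN at 20 nM final was preincubated with compound for 15 min at room temperature; reaction started with 100 nM forked duplex oligonucleotide carrying fluorophore and quencher plus 2 mM ATP (final). Unwinding followed kinetically by red fluorescence (ex 525/em 598 nm).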
PI5P4Ka inh: PI5P4K alpha (human) kinase inhibition; PI5P4Kalpha enzyme, ADP-Glo luminescence, 60 min; hits give low values; max response, %; 330,000 compounds, 1.2% hits; AID 652105; active = max response of -50% or lower; inconclusive = between -30% and -50%; inactive = -30% or higher; note: value at the top dose of about 77 µM; % is set by controls: 0 for no effect and ±100 for the full control effect
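Reactions run in 0.038 M HEPES pH 7.4, 0.28 mM EGTA, 0.1% CHAPS and 5% DMSO, with PI5P4Kalpha, substrate, compound and 5 microM ATP final, one hour at room temperature. Readout is ADP-Glo luminescence.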
Starred values were filed as active, the others as inactive; ? = inconclusive; nt = no result shown; [ ] = dose if it differs, or a comment. An excerpt weighted towards active compounds, which were near 3.7% of everything screened. Unless noted, calls come from the whole dose curve; as a rule, active = well fitted curve in the direction sought with a large enough effect; inconclusive = small, poorly fitted or top-dose-only effect, or another doubt; inactive = no such curve, though single readings can be large; an effect the other way counts as inactive or inconclusive.

SMILES	FEN1 inhibitor	VDR inhibitor	PLK1 PBD block	TCR activator	WRN helicase inh	PI5P4Ka inh
COc1ccc(C2CC(c3cccc(OC)c3)n3nc(N)nc3N2)cc1 (stereo unspecified)	22%	-15%	-1%	-6%[46.1 µM]	-6%	0
Cc1cccc(C)c1NC(=S)N(CCN1CCCCCC1)Cc1ccco1	7%	-13%	-8%	4%	-27%	-7
CC(C(=O)c1ccccc1)[n+]1cccc(Cl)c1 (stereo unspecified)	-11%	nt	nt	nt	nt	nt
CCCNC(=O)OCc1cccnc1Sc1ccc(C)cc1	1%	-5%	27µM*	-2%	5%	?
COc1cc(/C=C2\C(=O)NN(c3ccccc3)C2=O)cc([N+](=O)[O-])c1O	?	-30%	?	-5%	?	-70*
Cc1c(CCNC(=O)c2ccc(C(C)(C)C)cc2)sc2nc(-c3ccc(F)cc3)nn12	?	2%	nt	nt	nt	nt
C=CCNC(=O)C(=O)NCC(c1ccc2c(c1)OCO2)N1CCN(c2ccc(F)cc2)CC1 (stereo unspecified)	14%	?	24µM*	-8%	3%	-12
Cc1ccc(OCCn2cc(C(=S)N3CCCC3)c3ccccc32)cc1C	-6%	-15%	3µM*	4%	-16%	?
Cc1cccc(NCC(=O)N/N=C\c2c[nH]c3ccccc23)c1	-7%	8%	-3%	-2%	-18%[57.1 µM]	6
COc1cc(NC(=O)CCS(=O)(=O)c2nc(-c3cccs3)cc(C(F)(F)F)n2)cc(OC)c1OC	-3%	?	nt	nt	nt	nt
Cn1ncc(Cl)c1C(=O)Nc1cccc(Cl)c1	8%	?	24µM*	0%[46.1 µM]	15%	-18
O=C(COc1ccccc1C(=O)Nc1ccccc1)Nc1ccccc1Cl	0%	nt	nt	nt	nt	nt
CC(=O)NCc1ccc(C(=O)CCl)cc1	-22%	-3%	4.2µM*	nt	-10%	0
CCc1ccc(NC(=O)CC2C(=O)N(c3ccc(Cl)cc3)C(=O)N2C2CCCC2)cc1 (stereo unspecified)	40µM*	9%	nt	nt	nt	nt
Cc1ccc(CN(C(=O)COc2cc(C)c(Cl)c(C)c2)c2ccccn2)o1	-22%	13%	nt	nt	nt	nt
CN(Cc1ccccc1)c1ncnc2ccc(Br)cc12	-24%	-17%	2.7µM*	-5%	-2%	?
Cn1c(COc2ccccc2)nnc1SCC(=O)Nc1nnc(C2CC2)s1	-8%	-17%	30µM*	0%	8%	-13
O=C(Cc1cc(=O)oc2cc(O)ccc12)NC(Cc1ccc(Cl)cc1)C(=O)O (stereo unspecified)	-6%	?	30µM*	-12%	-5%	-25
CC1=CC2=NC(=O)CC(C)(C(=O)N(CC(=O)NC3CCCC3)c3ccccc3F)N2C=C1 (stereo unspecified)	-2%	-12%	18%	-2%	-5%	1
Cc1ccc2c(Br)cc(Br)c(O)c2n1	nt	-3%	nt	nt	nt	nt
CCOC(=O)[C@]12Cc3c(cc(OC)c(OC)c3OC)[C@H]1N(Cc1ccccc1)C(=O)c1cc(F)c(F)cc12	nt	nt	?	nt	-3%	6
Cc1ccc(-c2cn(-c3ccccc3)c(=S)[nH]2)cc1C	-6%	-14%	30µM*	-1%	-2%	-5
COC(=O)c1ccccc1N=C(SC)N(C)C	-2%	?	30µM*	3%	-1%	-9
Cc1cc(C)c(N(Cc2ccccc2)S(=O)(=O)c2ccc(OCCNC(=O)c3cc4ccccc4o3)cc2)c(C(=O)NO)c1	nt	0%	nt	nt	nt	nt
COc1ccc(C(=O)N2c3ccccc3CC2C)cc1OC (stereo unspecified)	-5%	-2%	27µM*	-2%	-1%	3
SMILES	FEN1 inhibitor	VDR inhibitor	PLK1 PBD block	TCR activator	WRN helicase inh	PI5P4Ka inh
O=C(O)CCC(=O)Nc1ccc(SSc2ccc(NC(=O)CCC(=O)O)cc2)cc1	?	?	0.95µM*	-1%	?	-7
CC1CCC(NC(=O)CCS(=O)(=O)c2ccc3c(c2)NC(=O)CO3)CC1 (stereo unspecified)	2%	?	17µM*	5%	-1%	-6
Cc1ccc(NC(=O)/C(C#N)=N/Nc2ccc(C(=O)O)cc2)c(C)c1	-7%	1%	1%	1%	4%	-9
O=C(Nc1ccc(Cl)cn1)c1cnn2c1NC(=C1CC1)C=C2C(F)F	8%	nt	nt	nt	nt	nt
COc1ccc(O)c(C(c2c(C)[nH][nH]c2=O)c2c(C)[nH][nH]c2=O)c1	-32%	-4%	7.5µM*	-2%	-4%[11.6 µM]	-8
CC(NC(=O)C(=O)N1CCOCC1)C(c1cccs1)N1CCN(c2ccccc2)CC1 (stereo unspecified)	-13%	-27%	21µM*	-5%	-3%	1
Nc1nc(SCC(=O)N2N=C3/C(=C/c4ccco4)CCCC3C2c2ccco2)n[nH]1 (stereo unspecified)	-7%	3%	-9%	-1%	-4%	-52*
CCOc1ccc(NC(=O)c2cc(S(=O)(=O)NC3CCCC3)ccc2F)cc1	17%	11%	nt	nt	nt	nt
COCCCNC(=S)N1CCN(S(=O)(=O)c2ccc(OC)cc2)CC1	-3%	-5%	21µM*	-2%	4%[57.1 µM]	9
CCCC(=O)Nc1ccccc1Sc1ncnc2scc(-c3ccccc3)c12	-7%	-23%	-6%	8%[46.1 µM]	4%	12
COC(=O)c1cnc2ccccc2n1	-3%	5%	-1%	5%[46.1 µM]	-7%[57.1 µM]	7
CC(Cc1n[nH]c(=S)o1)c1ccccc1 (stereo unspecified)	-18%	-20%	24µM*	-1%	3%	-22
O=C(C[n+]1ccccc1Cl)c1cccc([N+](=O)[O-])c1	-14%	nt	nt	nt	nt	nt
CCc1ccc(N2C(=O)C3CCCN3C2=S)cc1 (stereo unspecified)	-3%	-12%	12µM*	-1%	-2%	-1
CCOc1cc(Br)cc(C(c2c(C(=O)O)[nH]c3ccccc23)c2c(C(=O)O)[nH]c3ccccc23)c1O	?	?	15µM*	3%	2%[11.6 µM]	-10
C=CCN(CC=C)c1ccc(/C=C/c2ccnc3ccccc23)cc1	-17%	nt	nt	nt	nt	nt
COc1ccccc1CN1CCN(C2CCN(C(=O)Nc3ccccc3)CC2)C(=O)C1=O	2%	5%	nt	nt	nt	nt
COc1cccc(C(=O)n2nc(-c3ccco3)nc2NCc2cccs2)c1	-16%	4%	nt	nt	nt	nt
NCC(O)COCCC12CC3CC(CC(C3)C1)C2 (stereo unspecified)	2%	-8%	-4%	4%	0%	11
C=C(NCc1ccccc1)c1ccccc1O	nt	2%	nt	nt	nt	nt
CN(C)S(=O)(=O)c1cccc(NC(=S)Nc2ccc3cn[nH]c3c2)c1	1%	-6%	21µM*	-4%	-2%	-8
CCCCc1ccc(NC(=O)c2cc(-c3ccc(C)c(F)c3)on2)cc1	-13%	3%	nt	nt	nt	nt
CCN1Cc2cccc(C(=O)Nc3ccc(F)cc3)c2C1=O	3%	8%	nt	nt	nt	nt
CCOC(=O)Nc1sc(C)nc1-c1ccccc1	-1%	9%	-2%	-24%	-13%	nt
